We go through 6 molecules from PubChem BioAssay (Tox21).

Structures are written as SMILES. Results filed as inconclusive are left out. A structure can be active in one record and inactive in another. Calls of active or inactive are those of the source. Unless noted, the call rests on the fitted dose curve; in most records, active means well fitted curve in the direction sought with a large enough effect in the repeat runs; inconclusive means weak or mixed curves; inactive means no such curve, though single readings can be large; an effect the other way counts as inactive or inconclusive.

Test [1] concerns the target Peroxisome proliferator-activated receptor delta (Homo sapiens) (UniProt Q03181). The experiment in a line: qHTS assay to identify small molecule agonists of the peroxisome proliferator-activated receptor delta (PPARd) signaling pathway (AID 743212; calls by dose curve). The method, boiled down: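 Tox21 library screened in GeneBLAzer PPARd UAS-bla HEK293H cells. After compound treatment at 37 C, a FRET-based beta-lactamase substrate was applied for 2 h and fluorescence recorded.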
For orientation: In qHTS, concentration-response curves come from the screen itself.

Test [2] is described as follows: qHTS assay to identify small molecule antagonists of the peroxisome proliferator-activated receptor delta (PPARd) signaling pathway - cell viability counter screen (AID 743213). Further: nearly all actives have a fitted effect of over 50% in size. Further: potency means the concentration at half of the fitted maximal effect. The method, boiled down: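 Cytotoxicity counter screen: CellTiter-Glo luminescence read 30 min after addition, in the same wells as the reporter assay. There, PPARd UAS-bla HEK293H cells (3000/well) were treated 17 h at 37 C with compound and 300 nM L165041.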

Test [3] has as its target Peroxisome proliferator-activated receptor delta (Homo sapiens) (UniProt Q03181). The experiment in a line: qHTS assay to identify small molecule antagonists of the peroxisome proliferator-activated receptor delta (PPARd) signaling pathway (AID 743215; active means well fitted inhibition curve with a large enough effect in the signal ratio in the repeat runs, not every such curve was filed as active; the % refers to the signal ratio;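 further: cells stimulated with agonist L165041 at 300 nM final during compound exposure; series mostly up to about 62 µM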). The method, boiled down: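 Here, a reporter line (HEK293H, beta-lactamase under a UAS) measures PPARd signaling. Compounds are tested against agonist L165041 at 300 nM final concentration over 17 h at 37 C, with fluorescence read after substrate.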

A short description of test [4]: qHTS assay to identify small molecule agonists of the farnesoid-X-receptor (FXR) signaling pathway - cell viability counter screen (AID 743218). Further: nearly all actives have a fitted effect of over 45% in size. Further: potency means the concentration at half of the fitted maximal effect. Summed up: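 Quantitative HTS counter screen measuring ATP-based viability via CellTiter-Glo luminescence in HEK 293T cells carrying a UAS-driven beta-lactamase reporter, after 16 h compound exposure at 37 C.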
The target of test [5] is Bile acid receptor (Homo sapiens) (UniProt Q96RI1). The experiment in a line: qHTS assay to identify small molecule agonists of the farnesoid-X-receptor (FXR) signaling pathway (AID 743220; active means well fitted activation curve with a large enough effect in the signal ratio in the repeat runs, not every such curve was filed as active; the % refers to the signal ratio; further: potency means the concentration at half of the fitted maximal effect). Summed up: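 FXR-UAS-bla HEK 293T cells carrying a UAS-driven beta-lactamase reporter were plated for 5 h at 37C/5% CO2, then exposed to DMSO-dissolved Tox21 10K compounds for 16 h at 37C. A LiveBLAzer B/G FRET substrate was loaded for 2 h at room temperature before fluorescence reading.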

Test [6] can be described thus: qHTS assay to identify small molecule antagonists of the farnesoid-X-receptor (FXR) signaling pathway - cell viability counter screen (AID 743221; active means well fitted cell-killing curve with a large enough effect in the repeat runs, not every such curve was filed as active; further: nearly all actives have a fitted effect of over 50% in size). Summed up: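 After a 5 h settling period, FXR-bla HEK 293T cells receive compound and chenodeoxycholic acid (50 uM final) and incubate 16 h at 37 C; CellTiter-Glo luminescence, read after 30 min at room temperature, reports cell viability.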

For test [7], the target named is Vitamin D3 receptor (Homo sapiens) (UniProt P11473). The experiment in a line: qHTS assay to identify small molecule agonists of the vitamin D receptor (VDR) signaling pathway (AID 743222; calls by dose curve). The method, boiled down: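 Tox21 cell reporter format: VDR-bla line, 16 h compound exposure in 5% CO2 at 37C, then fluorescence intensity after 2 h with LiveBLAzer B/G FRET substrate.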

The target is the same in test [8]. The experiment in a line: qHTS assay to identify small molecule antagonists of the vitamin D receptor (VDR) signaling pathway (AID 743223; active means well fitted inhibition curve with a large enough effect in the signal ratio in the repeat runs, not every such curve was filed as active; the % refers to the signal ratio). Summed up:
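Reporter line VDR-bla; stimulus 1alpha,25-(OH)2 vitamin D3, 3 nM final; compound co-addition, 16 h 37C/5% CO2; LiveBLAzer B/G substrate 2 h RT; fluorescence intensity.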

Test [9] in a line: qHTS assay to identify small molecule agonists of the vitamin D receptor (VDR) signaling pathway - cell viability counter screen (AID 743224). Further: nearly all actives have a fitted effect of over 50% in size. Further: potency means the concentration at half of the fitted maximal effect. The method, boiled down:
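CellTiter-Glo viability readout on VDR-bla cells, measured after 16 h of compound treatment at 37C in the same wells.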

Test [10] is described as follows: qHTS assay to identify small molecule antagonists of the vitamin D receptor (VDR) signaling pathway - cell viability counter screen (AID 743225). Further: nearly all actives have a fitted effect of over 50% in size. Summed up:
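Parallel cytotoxicity test: VDR-UAS-bla HEK 293T, 3 nM (final) 1-alpha,25-dihydroxyvitamin D3 with test compound, 16 h, 37C. Endpoint is CellTiter-Glo luminescence in the same wells.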

Test [11] can be described thus: qHTS assay to identify small molecule agonists of the NFkB signaling pathway - cell viability counter screen (AID 1159515; calls by dose curve; further: series mostly up to about 61 µM; nearly all actives have a fitted effect of over 55% in size). The method, boiled down:
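Tox21 library compounds were tested for cytotoxicity against NFkB-bla ME-180 cells during a 5 hr exposure at 37 C. CellTiter-Glo luminescence served as the viability read-out.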

A short description of test [12]: qHTS assay to identify small molecule agonists of the endoplasmic reticulum stress response signaling pathway (AID 1159516; active means well fitted activation curve with a large enough effect in the signal ratio in the repeat runs, not every such curve was filed as active; the % refers to the signal ratio). The method, boiled down:
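Fluorescence at 460 and 530 nm (405 nm excitation) reports beta-lactamase from an ER stress response element in HeLa cells treated 5 hr at 37 C.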

Test [13] in a line: qHTS assay to identify small molecule agonists of the endoplasmic reticulum stress response signaling pathway - cell viability counter screen (AID 1159517; calls by dose curve). The method, boiled down: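 In parallel with the ESRE reporter read, cytotoxicity was scored by CellTiter-Glo luminescence (30 min, room temperature) on HeLa ESRE-bla cells dosed for 5 hr.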
Test [14] in a line: qHTS assay to identify small molecule antagonists of the retinoid-related orphan receptor gamma (ROR-gamma) signaling pathway - cell viability counter screen (AID 1159520). Further: nearly all actives have a fitted effect of over 50% in size. Further: potency means the concentration at half of the fitted maximal effect. The method, boiled down: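 Tet-on ROR gamma CHO cells were given compounds for 2 hr, then doxycycline hyclate at 1 uM final, and incubated 16 hr at 37 C. Viability was measured as ATP content by CellTiter-Glo luminescence.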

Test [15] addresses Nuclear receptor ROR-gamma (Homo sapiens) (UniProt P51449). Description: qHTS assay to identify small molecule antagonists of the retinoid-related orphan receptor gamma (ROR-gamma) signaling pathway (AID 1159521; further: nearly all actives have a fitted effect of over 50% in size; further: potency means the concentration at half of the fitted maximal effect). Summed up:
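Decreased RORE-driven luciferase luminescence indicates antagonism. Tet-on RORγ CHO cells received compound, then 1 uM final doxycycline 2 h later; signal read after 16 h incubation.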

Test [16] can be described thus: qHTS assay to identify small molecule agonists of the AP-1 signaling pathway - cell viability counter screen (AID 1159525; calls by dose curve; further: nearly all actives have a fitted effect of over 55% in size; further: potency means the concentration at half of the fitted maximal effect). Summed up:
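Same-well cytotoxicity counter screen of the Tox21 10K library in ME-180 cells. The readout is ATP-dependent luminescence after 5 h compound treatment. Data are normalised to DMSO and tetra n-octyl ammonium bromide controls.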

The target of test [17] is Retinoic acid receptor RXR-alpha (Homo sapiens) (UniProt P19793). The experiment in a line: qHTS assay to identify small molecule agonists of the RXR signaling pathway (AID 1159527; calls by dose curve; further: nearly all actives have a fitted effect of over 35% in size). The method, boiled down: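 16 hr incubation of compound-treated RXR-alpha-UAS-bla HEK 293T cells (2% charcoal-stripped FBS, 37 C) preceded a 2 hr room-temperature LiveBLAzer FRET substrate step and blue/green fluorescence measurement.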

Test [18] can be described thus: qHTS assay to identify small molecule agonists of the RXR signaling pathway - cell viability counter screen (AID 1159529). Further: nearly all actives have a fitted effect of over 50% in size. Further: potency means the concentration at half of the fitted maximal effect. Summed up:
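In this parallel viability measure, GeneBLAzer RXR-alpha HEK 293T cells (2% charcoal-stripped FBS) were given a 5 hr preincubation, treated with compounds 16 hr at 37 C, and read by CellTiter-Glo luminescence.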

The nature of test [19]: qHTS assay to identify small molecule agonists of the AP-1 signaling pathway (AID 1159526; calls by dose curve).
In test [20] the target is Bile acid receptor (Homo sapiens) (UniProt Q96RI1). The experiment in a line: qHTS assay to identify small molecule antagonists of the farnesoid-X-receptor (FXR) signaling pathway (AID 743217; active means well fitted inhibition curve with a large enough effect in the signal ratio in the repeat runs, not every such curve was filed as active; the % refers to the signal ratio). The method, boiled down:
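Test compounds are pin-transferred onto FXR-bla HEK 293T cells, then chenodeoxycholic acid is added at 50 uM final. After 16 h at 37 °C, LiveBLAzer B/G substrate is applied for 2 h at room temperature and fluorescence read.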

Retinoic acid receptor RXR-alpha (Homo sapiens), sequence (P19793 whole entry, looked up): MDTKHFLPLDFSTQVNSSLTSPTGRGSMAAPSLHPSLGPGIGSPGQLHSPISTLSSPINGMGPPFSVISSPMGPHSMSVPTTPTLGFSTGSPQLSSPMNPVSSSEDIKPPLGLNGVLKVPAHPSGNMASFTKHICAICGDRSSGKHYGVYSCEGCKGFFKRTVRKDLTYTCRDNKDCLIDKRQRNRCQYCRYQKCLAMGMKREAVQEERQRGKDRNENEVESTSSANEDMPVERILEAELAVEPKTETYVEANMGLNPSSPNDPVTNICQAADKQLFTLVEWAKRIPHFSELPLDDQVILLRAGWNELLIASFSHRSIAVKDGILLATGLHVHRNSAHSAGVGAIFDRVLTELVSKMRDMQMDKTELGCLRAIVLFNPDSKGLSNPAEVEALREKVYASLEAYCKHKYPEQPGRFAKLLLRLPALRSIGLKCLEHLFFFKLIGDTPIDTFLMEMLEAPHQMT
Peroxisome proliferator-activated receptor delta (Homo sapiens), sequence (Q03181 whole entry, looked up): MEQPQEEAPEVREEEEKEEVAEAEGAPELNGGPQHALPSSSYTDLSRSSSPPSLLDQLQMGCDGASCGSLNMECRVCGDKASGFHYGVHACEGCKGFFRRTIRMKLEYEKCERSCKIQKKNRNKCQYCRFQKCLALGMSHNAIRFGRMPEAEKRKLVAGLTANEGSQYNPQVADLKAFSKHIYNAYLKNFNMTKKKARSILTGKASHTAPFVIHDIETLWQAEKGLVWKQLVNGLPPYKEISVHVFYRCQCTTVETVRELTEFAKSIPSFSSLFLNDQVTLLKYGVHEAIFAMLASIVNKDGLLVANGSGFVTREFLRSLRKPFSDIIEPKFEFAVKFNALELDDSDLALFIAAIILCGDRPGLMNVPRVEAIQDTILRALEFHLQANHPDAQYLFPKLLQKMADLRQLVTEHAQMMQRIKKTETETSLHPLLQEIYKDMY
Vitamin D3 receptor (Homo sapiens), sequence (P11473 whole entry, looked up): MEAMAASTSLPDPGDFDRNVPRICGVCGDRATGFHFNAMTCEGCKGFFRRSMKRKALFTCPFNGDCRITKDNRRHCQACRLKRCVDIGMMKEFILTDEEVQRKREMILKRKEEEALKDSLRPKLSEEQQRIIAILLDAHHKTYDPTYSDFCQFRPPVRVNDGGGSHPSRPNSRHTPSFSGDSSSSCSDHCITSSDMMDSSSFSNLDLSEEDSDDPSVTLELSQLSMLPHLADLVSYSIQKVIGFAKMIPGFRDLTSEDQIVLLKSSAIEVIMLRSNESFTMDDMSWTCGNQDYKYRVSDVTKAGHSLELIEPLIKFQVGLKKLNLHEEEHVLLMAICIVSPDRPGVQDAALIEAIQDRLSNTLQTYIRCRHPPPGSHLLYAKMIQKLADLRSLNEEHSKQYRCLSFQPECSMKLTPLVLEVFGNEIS
Bile acid receptor (Homo sapiens), sequence (Q96RI1 whole entry, looked up): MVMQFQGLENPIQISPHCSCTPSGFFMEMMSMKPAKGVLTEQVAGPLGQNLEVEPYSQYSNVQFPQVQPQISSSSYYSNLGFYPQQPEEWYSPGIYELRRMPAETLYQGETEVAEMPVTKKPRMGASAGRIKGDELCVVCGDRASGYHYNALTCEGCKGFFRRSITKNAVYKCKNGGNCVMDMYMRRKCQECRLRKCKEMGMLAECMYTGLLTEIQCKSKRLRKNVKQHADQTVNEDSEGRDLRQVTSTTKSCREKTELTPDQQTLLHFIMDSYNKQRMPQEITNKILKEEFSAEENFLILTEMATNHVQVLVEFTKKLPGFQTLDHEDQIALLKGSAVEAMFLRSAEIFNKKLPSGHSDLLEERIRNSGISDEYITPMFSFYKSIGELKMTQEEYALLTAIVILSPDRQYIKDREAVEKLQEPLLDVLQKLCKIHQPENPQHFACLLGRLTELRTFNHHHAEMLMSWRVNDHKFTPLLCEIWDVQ

With `CCCCOCCOC(=O)c1ccccc1C(=O)OCCOCCCC`, the Potency entry in [1], in test [3], in [4], in test [5], in test [6] and in [7] was “inactive” in each case. The Potency result in test [8], in test [10], in test [11], in [13], in [14] and in test [15] was “inactive” in each case. The Potency result in [16] and in test [17] was “inactive” each time. For the same molecule, the Potency is 42.7 µM (active) and inactive in [2]; 30.2 µM (active) and inactive in [9]; 38.1 µM (active) and inactive in [18]. The call in test [12] was inactive.

As for `CC(N)=O`, the Potency entry in test [2], in test [4], in test [6], in test [9], in test [10] and in test [11] was “inactive” each time. Further, the Potency result in test [13], in test [14], in [15], in test [16], in test [19] and in [17] was “inactive” throughout. In test [18], the Potency entry is “inactive”. The call in [12] was inactive.

Consider `O=C1CC2(CCCC2)CC(=O)N1CCCCN1CCN(c2ncccn2)CC1`, for which the Potency result in [2], in test [20], in [5], in test [6], in test [7] and in [9] was “inactive” throughout. In addition, the Potency entry in test [10], in test [11], in test [13], in [14], in test [16] and in test [19] was “inactive” in each case. The Potency result in [18] is “inactive”. In addition, the Potency is 24.5 µM (active) and inactive in test [4]; 27.3 µM (active) and inactive in test [15]. Moreover, the result in test [12] was inactive.

On to `OCCN1CCNCC1`, for which the Potency entry in [1], in test [2], in test [3], in test [20], in test [4] and in test [5] was “inactive” each time. The Potency result in test [6], in [7], in test [8], in [9], in test [10] and in [11] was “inactive” throughout. Besides, the Potency result in [13], in [16], in test [19] and in test [18] was “inactive” each time. Moreover, the call in [12] was inactive. In addition, the Potency in test [14] is 60.5 µM (active) and inactive.

In the case of `CCCC(=O)c1ccccc1`, the Potency entry in test [1], in test [3], in test [4], in test [6], in test [7] and in test [8] was “inactive” each time. In addition, the Potency entry in test [9], in [10], in [11], in [13], in test [14] and in test [15] was “inactive” throughout. The Potency entry in test [16], in [19] and in test [18] was “inactive” each time. Besides, the molecule was classed as inactive in [12].

With `Nc1ccc(O)cc1`, the Potency result in [20], in test [6], in test [8], in test [9], in test [10] and in test [11] was “inactive” throughout. Further, the Potency entry in test [13], in test [19], in test [17] and in [18] was “inactive” each time. Moreover, the Potency was 25.5 µM (active) and inactive in [4]; 20.3 µM (active) and inactive in test [5]; 63.5 µM (active) and inactive in test [14]; 31.8 µM (active) and inactive in test [15]; 32.1 µM (active) and inactive in test [16]. The result in [12] was inactive.
